# Data taken from PubChem BioAssay AID463117 (University of Pittsburgh Molecular Library Screening Center, 2010).
# The other results are listed elsewhere or left out. Activity calls are given as the source filed them.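 The calls were made as follows: active = mean protection from necroptosis of at least 50% over duplicate tests; inactive = mean protection below 50%.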
# Assay: rescue of L929 cells from caspase-blocker death – duplicate runs, confirmation (AID 463117);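 also: 0% = cells with zVAD alone and 100% = vehicle cells without zVAD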
# Details: L929 zVAD-induced necroptosis rescue, ATP luminescence, 24 h; at 10 µM; active compounds read high
compound,measurement,value
COC(=O)N1C(c2ccccc2)C1c1ccccc1 (stereo unspecified),activation (protection from necroptosis),91.7% (active)
